# According to ChEMBL document CHEMBL1157539, “Thousands of chemical starting points for antimalarial lead identification” (Nature, 2010):
# Tests used:
# Assay type in all cases: functional
# [1] = test system: Plasmodium falciparum; assay: GSK_TCMDC: Inhibition of Plasmodium falciparum 3D7 in whole red blood cells, using parasite LDH activity as an index of growth. Test compounds present at 2uM
# [2] = test system: Plasmodium falciparum; assay: GSK_TCMDC: Inhibition of Plasmodium falciparum Dd2 in whole red blood cells, using parasite LDH activity as an index of growth. Test compounds present at 2uM
# [3] = test system: HepG2; assay: GSK_TCMDC: Percent inhibition of human HepG2 cell line. Test compounds present at 10uM.
SMILES,Inhibition [1],Inhibition [2],Inhibition [3]
O=C(O)C(F)(F)F.O=S(=O)(NCCN1CCCC1)c1ccc(-c2ccc(CNCc3ccc(F)cc3)cc2)cc1,94%,44%,42%
COc1ccc2nccc([C@@H](O)CN3CCC(NC(=O)/C=C/c4ccc5cc(C)[nH]c5c4)CC3)c2c1,97%,93%,7%
N#Cc1ccc(C(=O)Nc2cc(-c3cccc(O)c3)cc3[nH]ncc23)cc1,90%,79%,15%
Fc1ccccc1C=NN=c1cc[nH]c2ccc(C(F)(F)F)cc12,100%,61%,5%
CCCCOC(=O)c1ccc(NC(=O)Nc2ccc(Cn3ncc(N4CCCNCC4)c(Cl)c3=O)cc2)cc1.O=C(O)C(F)(F)F,92%,74%,2%
Cc1nc(-c2cccc3c(NC(=O)N4CCc5cc6nccc(N7CCN(C)CC7)c6cc54)cccc23)no1.Cl,100%,97%,45%
CCCN(CCC)CCCCC(C)Nc1c2ccc(Cl)cc2nc2ccc(OC)cc12.Cl (centres undefined),100%,100%,42%
Cc1cc(C(F)(F)F)nn1-c1ccc(NC(=O)c2ccco2)cc1,94%,93%,14%
O=C(CC1SC(N2N=C(c3cccs3)CC2c2ccccc2)=NC1=O)Nc1ccccc1F (centres undefined),87%,76%,9%
NS(=O)(=O)c1cccc(-c2ccc3c(O)ncnc3c2)c1,99%,100%,6%
OC(CNC1CCCCC1)Cn1c2ccc(Br)cc2c2cc(Br)ccc21 (centres undefined),98%,100%,10%
CCOc1cc(C(=O)NCCc2ccc(Cl)c(Cl)c2)ccc1-c1nc2cc(Cl)ccc2[nH]1,100%,47%,9%
COc1ccc(CCN(C)CCCCNC(=O)c2ccc(NC(=O)c3ccc(Cl)cc3)cc2)c(OC)c1,87%,0%,12%
COc1ccc2nccc([C@@H](O)CN3CCC(NCc4cc5oc(=O)[nH]c5cc4Cl)CC3)c2c1.O=C(O)C(=O)O,100%,91%,1%
COc1cc(NC(=O)/C=C/c2cc(F)cc(F)c2F)cc(OCCN2CCN(CCN3CCOCC3)CC2)c1.O=C(O)C(=O)O,100%,94%,21%
COc1cc(NC(=O)N2CCOC(CCN3CCC(c4ccccc4)CC3)(c3ccc(Cl)c(Cl)c3)C2)cc(OC)c1OC (centres undefined),93%,73%,15%
COc1ccc(CNC(=O)c2cnc3c(O)cccc3c2Nc2cccc(NC(=O)c3ccc(-c4ccccc4)cc3)c2)cc1.O=C(O)C(F)(F)F,90%,83%,42%
CN1CCN(c2ccc(Cl)cc2NC(=O)C2COc3ccccc3O2)CC1 (centres undefined),99%,44%,2%
O=C(Nc1ccc(-c2ccccc2)cc1)Nc1cccc(Cn2cnc(N3CCCNCC3)cc2=O)c1.O=C(O)C(F)(F)F,88%,13%,8%

SMILES,Inhibition [1],Inhibition [2],Inhibition [3]
O=C(Nc1ccc(CCNCCCc2ccccc2)cc1)Nc1ccc(Cl)c(Cl)c1,100%,99%,33%
O=C(O)C(F)(F)F.c1cc(-c2ccc(CN3CCN(c4ccncc4)CC3)cc2)cc(-c2nc3ccccc3[nH]2)c1,100%,100%,61%
COc1ccc2c(NN=Cc3cccnc3)ccnc2c1,97%,26%,3%
Cc1ccc(C2CCN(CCCCNC(=O)c3ccc(NC(=O)c4ccc(Cl)cc4)cc3)CC2)c(OCC2CC2)c1.Cl,100%,95%,63%
CC(C)NCc1ccc(-c2ccc(-c3nc4cc(C(F)(F)F)ccc4[nH]3)cc2)cc1.O=C(O)C(F)(F)F,100%,98%,16%
Cc1cccc2nc(-c3cccc(-c4cccc(NC(=O)Nc5cccc(C#N)c5)c4)c3)[nH]c12,100%,99%,22%
CCOc1ccccc1N1CCN(CCCNC(=O)/C(=C/C=C/c2cc3cc(Cl)c(Cl)cc3[nH]2)OC)CC1,98%,93%,45%
C=CCN(C(=O)c1ccc(Cl)c([N+](=O)[O-])c1)c1nc(-c2ccccc2)cs1,100%,99%,0%
COc1ccc(-c2cc(C(=O)N[C@@H](CC3CCCCC3)C(=O)NCCN3CCCC3)ccc2O)cc1,90%,12%,12%
COc1ccccc1C(=O)Nc1ccc(Nc2nc(C)cc(N(C)C)n2)cc1,100%,76%,1%
COc1ccc2nccc([C@@H](O)CN3CCC(NC(=O)Cc4cc5ccccc5s4)CC3)c2c1,92%,42%,16%
O=C(O)C(F)(F)F.c1cc(CNCc2ccc3c(c2)OCO3)cc(-c2cccc(CNc3ccc4ncccc4c3)c2)c1,98%,27%,18%
Cc1cc(C(=O)Nc2ccc(C)c(-c3nc(N(C(=O)c4ccc(F)c(C)c4)C4CCNCC4)nc4c3ccc(=O)n4-c3c(F)cccc3F)c2)ccc1F,99%,99%,4%
O=C(c1ccc([N+](=O)[O-])o1)N1CCN(c2ccccc2)CC1,94%,72%,44%
CCN(CC)CCN(Cc1ccc(-c2ccc(C(F)(F)F)cc2)cc1)C(=O)Cn1c(SCc2ccc(F)cc2)nc(=O)c2ccccc21.O=C(O)C(O)C(O)C(=O)O,98%,48%,47%
CC(=O)Nc1nc(C(=O)Nc2ccc(-c3ccc(-c4nc5ccccc5[nH]4)cc3)cc2)cs1,100%,53%,38%
Br.CC1(C)NC(N)=NC(=N)N1OCCCc1cc(Cl)c(Cl)cc1Cl,95%,96%,55%
CCCCCCc1cc(Oc2c(I)cc(C[C@H](N)C(=O)O)cc2I)ccc1O,97%,0%,0%
COc1ccc2nccc([C@@H](O)CN3CCC(NC(=O)Cc4cccc5c(Br)cccc45)CC3)c2c1,99%,34%,15%
